From PubChem BioAssay (NCATS)
Records with an inconclusive call do not appear. The source made the active and inactive calls. Unless noted, the call rests on the fitted dose curve; in most records, active means well fitted curve in either direction with a large enough effect (not every such curve was filed as active); inconclusive means small, poorly fitted or top-dose-only effect, or another doubt; inactive means flat fitted curve, though single readings scatter.

Columns and labels:
[1] = target: Lysosomal acid glucosylceramidase (Homo sapiens) (UniProt P04062); assay: Glucocerebrosidase-p2 (AID 348; in the data active means potency below about 10 µM; further: potency means the concentration at half of the fitted maximal effect); conditions: purified GBA, blue fluorogenic substrate, 40 min
Lysosomal acid glucosylceramidase (Homo sapiens), sequence (P04062 whole entry, looked up): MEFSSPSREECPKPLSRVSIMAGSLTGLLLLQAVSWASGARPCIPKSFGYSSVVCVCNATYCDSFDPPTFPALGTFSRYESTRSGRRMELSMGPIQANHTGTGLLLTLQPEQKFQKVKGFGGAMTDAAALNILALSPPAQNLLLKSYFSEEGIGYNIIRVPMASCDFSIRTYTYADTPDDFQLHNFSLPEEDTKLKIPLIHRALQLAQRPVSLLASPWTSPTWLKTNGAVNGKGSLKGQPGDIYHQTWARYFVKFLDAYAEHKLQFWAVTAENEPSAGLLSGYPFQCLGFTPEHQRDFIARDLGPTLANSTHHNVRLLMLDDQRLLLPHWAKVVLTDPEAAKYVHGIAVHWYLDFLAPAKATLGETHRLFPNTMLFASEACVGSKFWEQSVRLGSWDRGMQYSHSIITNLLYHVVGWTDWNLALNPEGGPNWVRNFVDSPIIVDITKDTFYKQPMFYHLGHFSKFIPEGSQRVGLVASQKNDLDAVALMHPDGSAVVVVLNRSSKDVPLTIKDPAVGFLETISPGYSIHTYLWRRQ
How it was run: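 Compounds titrated from 0.6 nM upwards against 0.2 nM enzyme in pH 5.9 citric acid/KH2PO4, taurocholate, tween-20; blue fluorogenic substrate 80 uM, 40 min room temperature, stopped and read Ex 365/Em 440 for AC50.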

[2] = AP1 Signaling Pathway (AID 357); conditions: ME-180 AP-1-bla reporter, EGF-induced, beta-lactamase ratio, 5 h; at 7.69 µM (top of the series) unless noted;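 further: ME-180 reporter cells stimulated with EGF at its EC50 level; on the % scale 0 is the no-effect control and ±100 the full control effect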
How it was run: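 First, ME-180 AP-1-bla cells were cultured overnight at 37 °C in low-serum Opti-MEM. Next, titrated compounds with EC50 EGF were incubated 5 hours. Finally, CCF4 was added for 2.5 hours and the 460/530 nm ratio recorded.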

[3] = NFAT Signaling Pathway (AID 444); conditions: Jurkat NFAT-bla M1, carbachol, beta-lactamase ratio, 5 h; at 7.69 µM (top of the series) unless noted;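 further: carbachol stimulus at about its EC50 of 1 µM final; on the % scale 0 is the no-effect control and ±100 the full control effect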
How it was run: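 Jurkat cells carrying an NFAT-driven β-lactamase reporter and co-transfected muscarinic M1 receptor were treated with compound plus carbachol (1 uM final, an EC50 level) for 5 h at 37 °C. CCF4 loading followed for 1 h at RT; 460/530 nm ratio gave %activity.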

[4] = Stat Signaling Pathway (AID 446); conditions: ME-180 SIE beta-lactamase reporter, IL-6 stimulated, 5 h; at 7.69 µM (top of the series) unless noted;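 further: ME-180 cervical cancer cells given 40 pM IL-6 alongside compound; SIE-controlled beta-lactamase reporter measured as 460/530 nm FRET emission ratio; on the % scale 0 is the no-effect control and ±100 the full control effect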
How it was run: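 ME-180 cells carrying a SIE-driven beta-lactamase reporter are stimulated with 40 pM IL-6 for 5 h at 37C in the presence of compound. The 460/530 nm FRET substrate ratio is read after 2.5 h at RT. Data are normalised to 300 pM IL-6 and to 125 nM JAK inhibitor controls.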

[5] = target: Glucocorticoid receptor (Homo sapiens) (UniProt P04150); assay: GR-GFP Redistribution (AID 450;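 active means compounds whose dose series gives a full or clear partial fitted curve of increased nuclear translocation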; further: potency means the concentration at half of the fitted maximal effect); conditions: U2OS GR-GFP nuclear translocation, laser cytometry, 2 h
Glucocorticoid receptor (Homo sapiens), sequence (P04150 whole entry, looked up, the tested form may be a part): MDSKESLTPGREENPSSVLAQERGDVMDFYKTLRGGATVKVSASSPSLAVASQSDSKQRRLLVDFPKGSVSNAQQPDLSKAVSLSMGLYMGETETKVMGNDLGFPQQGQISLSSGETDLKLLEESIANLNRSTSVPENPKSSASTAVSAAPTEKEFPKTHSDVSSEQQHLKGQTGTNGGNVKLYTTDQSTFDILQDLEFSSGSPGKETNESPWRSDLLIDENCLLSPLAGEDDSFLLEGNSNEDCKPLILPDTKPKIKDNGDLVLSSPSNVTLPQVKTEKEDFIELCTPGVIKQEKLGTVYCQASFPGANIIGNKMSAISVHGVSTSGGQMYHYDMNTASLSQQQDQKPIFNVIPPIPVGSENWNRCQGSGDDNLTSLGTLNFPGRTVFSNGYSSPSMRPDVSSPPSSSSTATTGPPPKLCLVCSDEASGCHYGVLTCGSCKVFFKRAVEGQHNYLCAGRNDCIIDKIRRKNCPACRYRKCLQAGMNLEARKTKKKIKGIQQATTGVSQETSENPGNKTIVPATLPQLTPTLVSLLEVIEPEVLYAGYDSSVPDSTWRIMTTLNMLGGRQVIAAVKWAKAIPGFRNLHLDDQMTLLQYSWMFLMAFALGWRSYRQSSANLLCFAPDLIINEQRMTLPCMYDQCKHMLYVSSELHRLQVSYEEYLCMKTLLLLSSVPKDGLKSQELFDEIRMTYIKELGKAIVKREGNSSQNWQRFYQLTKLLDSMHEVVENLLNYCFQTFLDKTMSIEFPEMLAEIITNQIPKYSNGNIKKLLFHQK

[6] = target: Glucocorticoid receptor (Homo sapiens) (UniProt P04150); assay: GR-EFC Redistribution (AID 451; calls by dose curve; further: potency means the concentration at half of the fitted maximal effect); conditions: CHO-K1 GR-EFC translocation, beta-gal luminescence, 2 h
How it was run: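 CHO-K1 cells stably expressing nuclear-localized β-gal enzyme acceptor and GR fused C-terminally to the enzyme donor fragment; ligand-driven nuclear translocation restores β-gal by complementation. Compounds titrated up to 46 uM final, 2 h at 37 °C; luminescence read.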

[7] = target: Mitogen-activated protein kinase 10 (Mus musculus) (UniProt Q61831); assay: JNK3 AlphaScreen Assay (AID 530); conditions: JNK3 lysate, c-Jun phosphorylation; series mostly up to 11.4 µM;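 further: kinase came from lysate of stimulated human HepG2 cells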; further: potency means the concentration at half of the fitted maximal effect;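 on activity change, negative = inhibition: signal reports phosphorylation of biotinylated GST-cJun 1-79 at Ser73 with 10 µM ATP; on the % scale 0 is the no-effect control and ±100 the full control effect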
How it was run: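 Inhibitors reduce antibody binding to phosphorylated biotin-cJun, lowering AlphaScreen luminescence. Lysates from HepG2 cells pre-activated by IL-1beta plus TNF-alpha supplied JNK3; compounds were titrated.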

[8] = target: 3',5'-cyclic-AMP phosphodiesterase 4B (Homo sapiens) (UniProt Q07343); assay: qHTS Assay for Inhibitors of PDE-IV (AID 607; active means well fitted activation curve with a large enough effect in the main read-out, with a control signal flat, not every such curve was filed as active; further: % of control where 0% means no effect); conditions: HEK293 ACTOne CNG channel cells, membrane potential fluorescence; series mostly up to 22.9 µM
3',5'-cyclic-AMP phosphodiesterase 4B (Homo sapiens), sequence (Q07343 whole entry, looked up): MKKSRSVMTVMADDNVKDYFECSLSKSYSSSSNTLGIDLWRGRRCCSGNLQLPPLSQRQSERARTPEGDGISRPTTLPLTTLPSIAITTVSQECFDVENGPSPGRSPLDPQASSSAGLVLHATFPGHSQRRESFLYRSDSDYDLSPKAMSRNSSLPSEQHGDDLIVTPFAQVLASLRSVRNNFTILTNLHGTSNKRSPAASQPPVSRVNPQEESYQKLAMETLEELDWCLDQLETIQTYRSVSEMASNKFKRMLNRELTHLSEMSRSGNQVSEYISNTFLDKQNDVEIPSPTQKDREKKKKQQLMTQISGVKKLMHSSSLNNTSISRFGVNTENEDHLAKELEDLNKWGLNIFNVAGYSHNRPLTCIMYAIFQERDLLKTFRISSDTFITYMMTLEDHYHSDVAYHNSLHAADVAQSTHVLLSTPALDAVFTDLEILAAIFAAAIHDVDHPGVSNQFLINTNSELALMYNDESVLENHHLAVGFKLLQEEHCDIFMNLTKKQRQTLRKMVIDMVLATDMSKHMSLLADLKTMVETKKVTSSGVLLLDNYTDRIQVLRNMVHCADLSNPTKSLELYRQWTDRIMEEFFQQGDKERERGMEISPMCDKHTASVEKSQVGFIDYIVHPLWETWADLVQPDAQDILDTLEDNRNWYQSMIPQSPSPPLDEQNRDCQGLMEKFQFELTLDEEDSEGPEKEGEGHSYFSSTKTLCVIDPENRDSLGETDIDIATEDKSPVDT
How it was run: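 HEK293 ACTOne cells with CNG channel (1000/well), endogenous PDE4; membrane potential dye, compounds up to 22.9 uM final. Fluorescence Ex 535/Em 590; RO 20-1724 (100 uM final) as reference.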

CCCNc1ncnc2[nH]ncc12
inactive: Potency [1] > 11.4 µM | activity change, negative = inhibition [2] -4.57% | activity change, negative = inhibition [3] 5.61% | activity, negative = inhibition [4] -1.7% | Potency [5] > 46 µM | Potency [6] > 9.22 µM | Potency [7] | Potency [8]

O=C(O)/C(Cc1ccnc2ccccc12)=N\O
inactive: Potency [1] > 11.4 µM | activity change, negative = inhibition [2] -9.39% | activity change, negative = inhibition [3] 0.364% | activity, negative = inhibition [4] 4.23% | Potency [5] > 46 µM | Potency [6] > 9.22 µM | Potency [7] | Potency [8]

CC1(C)CCC(=O)N[C@H]1CC(=O)C[C@H]1NC(=O)CCC1(C)C
inactive: Potency [1] > 11.4 µM | activity change, negative = inhibition [2] -7.26% | activity change, negative = inhibition [3] 13% | activity, negative = inhibition [4] 3.06% | Potency [5] > 46 µM | Potency [6] > 9.22 µM | Potency [7] | Potency [8]

COc1ccc(Oc2ncc3nc(-c4ccccc4)c(=O)n(CCC#N)c3n2)cc1
inactive: Potency [1] > 11.4 µM | activity change, negative = inhibition [2] -26.9% | activity change, negative = inhibition [3] -6.24% | activity, negative = inhibition [4] -6.05% | Potency [5] > 9.22 µM | Potency [6] > 46 µM | Potency [7] | Potency [8]

CC(=O)O[C@@H]1CC[C@]2(C)C(=C[C@@H]([C@@H]3C=C4C[C@@H](OC(C)=O)CC[C@]4(C)C4=C3[C@H]3C[C@@H]5O[C@@]6(CC[C@H](C)CO6)[C@@H](C)[C@@H]5[C@@]3(C)CC4)C3=C2CC[C@@]2(C)[C@H]4[C@@H](C)[C@]5(CC[C@H](C)CO5)O[C@@H]4C[C@H]32)C1
inactive: Potency [1] > 11.4 µM | activity change, negative = inhibition [2] 7.21% | activity change, negative = inhibition [3] 21% | activity, negative = inhibition [4] -1.63% | Potency [5] > 46 µM | Potency [6] > 9.22 µM | Potency [7] | Potency [8]

O=C(O)CCCN1CCCCC1
inactive: Potency [1] > 11.4 µM | activity change, negative = inhibition [2] 9.35% | activity change, negative = inhibition [3] 1.19% | activity, negative = inhibition [4] 9.26% | Potency [5] > 46 µM | Potency [6] > 9.22 µM | Potency [7] | Potency [8]

O=C(O)CCNc1ccccc1C(=O)O
inactive: Potency [1] > 11.4 µM | activity change, negative = inhibition [2] -0.595% | activity change, negative = inhibition [3] 4.52% | activity, negative = inhibition [4] 6.23% | Potency [5] > 46 µM | Potency [6] > 9.22 µM | Potency [7] | Potency [8]

c1ccc(CN2COc3c(ccc4c5c(ccc34)CN(Cc3ccccc3)CO5)C2)cc1
inactive: Potency [1] > 11.4 µM | activity change, negative = inhibition [2] -0.336% | activity change, negative = inhibition [3] 7.9% | activity, negative = inhibition [4] 8.56% | Potency [5] > 46 µM | Potency [6] > 9.22 µM | Potency [7] | Potency [8]

C[N+]1(C)CCO[C@](O)(c2ccccc2)C1
inactive: Potency [1] > 11.4 µM | activity change, negative = inhibition [2] 7.17% | activity change, negative = inhibition [3] -3.28% | activity, negative = inhibition [4] 6.89% | Potency [5] > 46 µM | Potency [6] > 9.22 µM | Potency [7] | Potency [8]

COC(=O)[C@@H]1[C@@H]2C[C@H]3c4[nH]c5ccccc5c4CCN3C[C@@H]2CC[C@@H]1OS(=O)(=O)O
inactive: Potency [1] > 11.4 µM | activity change, negative = inhibition [2] 1.46% | activity change, negative = inhibition [3] 3.3% | activity, negative = inhibition [4] 12.7% | Potency [5] > 46 µM | Potency [6] > 9.22 µM | Potency [7] | Potency [8]

O=C(O)[C@H]1O[C@H]1C(=O)O
inactive: Potency [1] > 11.4 µM | activity change, negative = inhibition [2] 7.85% | activity change, negative = inhibition [3] -1.75% | activity, negative = inhibition [4] 2.71% | Potency [5] > 46 µM | Potency [6] > 9.22 µM | Potency [7] | Potency [8]

COC(=O)c1cc(=O)[nH]c(=O)[nH]1
inactive: Potency [1] > 11.4 µM | activity change, negative = inhibition [2] 9.08% | activity change, negative = inhibition [3] 1.11% | activity, negative = inhibition [4] -3.43% | Potency [5] > 46 µM | Potency [6] > 9.22 µM | Potency [7] | Potency [8]

C[C@@H](CCC[C@@H]1SC[C@H]2NC(=O)N[C@H]12)C(=O)O
inactive: Potency [1] > 11.4 µM | activity change, negative = inhibition [2] -0.543% | activity change, negative = inhibition [3] -21.7% | activity, negative = inhibition [4] -4.44% | Potency [5] > 46 µM | Potency [6] > 9.22 µM | Potency [8]
active: Potency [7] 0.0316 µM

CCCS(=O)(=O)O
inactive: Potency [1] > 11.4 µM | activity change, negative = inhibition [2] -5.23% | activity change, negative = inhibition [3] 0.712% | activity, negative = inhibition [4] 4.08% | Potency [5] > 46 µM | Potency [6] > 9.22 µM | Potency [7] | Potency [8]

CC(=O)Nc1ccccc1C=C1c2ccccc2-c2ccccc21
inactive: Potency [1] > 11.4 µM | activity change, negative = inhibition [2] -4.76% | activity change, negative = inhibition [3] 18% | activity, negative = inhibition [4] -16.5% | Potency [5] > 46 µM | Potency [6] > 9.22 µM | Potency [7] | Potency [8]

OC1(C(O)(c2ccc(-c3ccccc3)cc2)c2ccc(-c3ccccc3)cc2)CCCCC1
inactive: Potency [1] > 11.4 µM | activity change, negative = inhibition [2] 7.3% | activity change, negative = inhibition [3] 2.32% | activity, negative = inhibition [4] 1.1% | Potency [5] > 46 µM | Potency [6] > 9.22 µM | Potency [7] | Potency [8]

Cn1cnc([N+](=O)[O-])c1Sc1nc(N)nc2c1ncn2[C@H]1C[C@H](O)[C@@H](CO)O1
inactive: Potency [1] > 11.4 µM | activity change, negative = inhibition [2] -4.23% | activity change, negative = inhibition [3] -2.48% | activity, negative = inhibition [4] 0.176% | Potency [5] > 46 µM | Potency [6] > 9.22 µM | Potency [7] | Potency [8]

CC[C@@H](c1ccc2cc(O)ccc2c1)C(C)(C)C(=O)O
inactive: Potency [1] > 11.4 µM | activity change, negative = inhibition [2] -1.38% | activity change, negative = inhibition [3] 8.96% | activity, negative = inhibition [4] 6.79% | Potency [5] > 46 µM | Potency [6] > 9.22 µM | Potency [7] | Potency [8]

C[C@@](O)(CNS(=O)(=O)c1ccccc1)c1ccccc1
inactive: Potency [1] > 11.4 µM | activity change, negative = inhibition [2] 0.078% | activity change, negative = inhibition [3] 3.96% | activity, negative = inhibition [4] -0.864% | Potency [5] > 46 µM | Potency [6] > 9.22 µM | Potency [7] | Potency [8]

CC1(C)CC(=O)C(C(c2cccc(O)c2O)C2C(=O)CC(C)(C)CC2=O)C(=O)C1
inactive: Potency [1] > 11.4 µM | activity change, negative = inhibition [2] -0.68% | activity change, negative = inhibition [3] 2.55% | activity, negative = inhibition [4] 1.05% | Potency [5] > 46 µM | Potency [6] > 9.22 µM | Potency [7] | Potency [8]

CC(=O)Nc1ccc(-c2cc(C(=O)O)c3cc4ccccc4cc3n2)cc1
inactive: Potency [1] > 11.4 µM | activity change, negative = inhibition [2] 7.67% | activity change, negative = inhibition [3] 5.02% | activity, negative = inhibition [4] -2.25% | Potency [5] > 46 µM | Potency [6] > 9.22 µM | Potency [7] | Potency [8]

C[C@H](CCC(=O)O)[C@H]1CC[C@@H]2[C@@H]3CC[C@H]4C[C@@H](O)CC[C@@]4(C)[C@@H]3C[C@H](O)[C@@]21C
inactive: Potency [1] > 11.4 µM | activity change, negative = inhibition [2] 4.11% | activity change, negative = inhibition [3] 27.2% | activity, negative = inhibition [4] 2.1% | Potency [5] > 46 µM | Potency [6] > 9.22 µM | Potency [7] | Potency [8]

COc1ncc2nc(C)c(=O)n(C)c2n1
inactive: Potency [1] > 11.4 µM | activity change, negative = inhibition [2] -15% | activity change, negative = inhibition [3] -2.54% | activity, negative = inhibition [4] -2.89% | Potency [5] > 9.22 µM | Potency [6] > 46 µM | Potency [7] | Potency [8]

Nc1ccn([C@H]2O[C@H](CO)[C@@H]3[O][Sn]([c]4ccccc4)([c]4ccccc4)[O][C@H]32)c(=O)n1
inactive: Potency [1] > 11.4 µM | activity change, negative = inhibition [2] -22.1% | activity change, negative = inhibition [3] -9.06% | activity, negative = inhibition [4] -20.4% | Potency [5] > 46 µM | Potency [6] > 9.22 µM | Potency [7] | Potency [8]

COc1c2c(c3c(c1CCC(=O)O)OC(C)(C)C=C3)OC(C)(C)C=C2
inactive: Potency [1] > 11.4 µM | activity change, negative = inhibition [2] -1.7% | activity change, negative = inhibition [3] 13.1% | activity, negative = inhibition [4] -3.06% | Potency [5] > 46 µM | Potency [6] > 9.22 µM | Potency [7] | Potency [8]

O=C(NCc1cccs1)O[C@H]1C[C@H]2CC[C@@H]1C2
inactive: Potency [1] > 11.4 µM | activity change, negative = inhibition [2] 19.6% | activity change, negative = inhibition [3] 16.7% | activity, negative = inhibition [4] 8.46% | Potency [5] > 46 µM | Potency [6] > 9.22 µM | Potency [7] | Potency [8]

O=c1ccc(-c2ccccc2)n[nH]1
inactive: Potency [1] > 11.4 µM | activity change, negative = inhibition [2] 1.12% | activity change, negative = inhibition [3] -2.18% | activity, negative = inhibition [4] -3.27% | Potency [5] > 46 µM | Potency [6] > 9.22 µM | Potency [7] | Potency [8]
